Assay outcomes: PubChem, National Center for Advancing Translational Sciences (NCATS)
GALK inh: galactokinase (human) inhibition; P51570; Purified GALK, Kinase-Glo residual ATP luminescence; Potency, µM (series often up to 57.5 µM), inactives show top-dose activity change, negative = inhibition, actives largely listed as inhibitors; 0.007% of 270,000 active
Target sequence (P51570 whole entry, looked up): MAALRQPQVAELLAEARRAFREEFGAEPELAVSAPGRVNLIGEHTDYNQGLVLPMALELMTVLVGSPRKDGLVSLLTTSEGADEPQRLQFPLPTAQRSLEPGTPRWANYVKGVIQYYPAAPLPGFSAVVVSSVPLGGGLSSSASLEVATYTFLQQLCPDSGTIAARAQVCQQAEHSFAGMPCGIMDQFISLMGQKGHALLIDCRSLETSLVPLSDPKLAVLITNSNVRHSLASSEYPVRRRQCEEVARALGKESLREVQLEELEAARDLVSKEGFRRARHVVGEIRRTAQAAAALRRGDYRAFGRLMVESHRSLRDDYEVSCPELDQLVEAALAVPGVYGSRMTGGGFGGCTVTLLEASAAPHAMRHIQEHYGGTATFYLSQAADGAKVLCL
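The enzyme phosphorylates galactose (100 uM) using ATP (35 uM); inhibition is detected as higher residual ATP, quantified by bioluminescence after 1 h reaction at room temperature, pH 8.0.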
GAA inhib: blocks human lysosomal alpha-glucosidase. P10253. purified human GAA, 4-MU-alpha-glucoside fluorescence. Potency, µM (top dose mostly 76.9 µM), for inactives: at the top dose activity change, negative = inhibition, hits mostly inhibitors. 0.005% of 200,000 active;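 further: plate controls were uninhibited enzyme wells for no effect and no-enzyme background for full effect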
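Compounds are titrated up to 77 uM against 4 nM human enzyme. Substrate 4-methylumbelliferyl-alpha-D-pyranoside (400 uM) reacts 20 min at room temperature in pH 5.0 buffer; liberated 4-methylumbelliferone is read at 440 nm.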
PKM2 activator: increases activity of human pyruvate kinase M2 | P14618 | purified PKM2, Kinase-Glo ATP luminescence, activation; response scale: 0% is enzyme alone, no compound | Potency, µM (series often up to 57.5 µM), without a hit: at the top dose activation, most hits filed as activators | 0.34% of 260,000 active | AID 1631; further: nearly all actives have a fitted effect of over 55% in size
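Purified hPK-M2 (>95% pure) converted ADP (0.1 mM final) to ATP with 0.5 mM PEP in 50 mM imidazole pH7.2, KCl, MgCl2, Tween 20, BSA; 1 h at room temperature. ATP detected by Kinase-Glo luminescence.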
GAA glycogen mod: inhibitors or activators of human alpha-glucosidase glycogen cleavage | 0.38% of 300,000 active | recombinant GAA, glycogen substrate, Amplex Red glucose oxidase fluorescence | Potency, µM (doses to about 76.4 µM), for the others: top-dose activity change, negative = inhibition, actives largely listed as inhibitors | P10253;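 further: 0% = full enzyme reaction and -100% = no-enzyme basal signal; the screen sought inhibitors and activators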
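qHTS, 1536-well; enzyme 4 nM final; cpd up to 77 uM; substrate bovine liver glycogen 30 ug; 50 mM citrate/phosphate pH 5.0, 0.01% Tween-20; 37 C, 40 min; Amplex Red detection 45 min RT; Hill fit → AC50.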
aGlu spleen mod: inhibitors or activators of human alpha-glucosidase in spleen homogenate. human spleen homogenate, 4-MU-alpha-glucoside fluorescence. Potency, µM (top dose mostly 79.9 µM), for the others: at the top dose activity change, negative = inhibition, usual class: inhibitors. 0.006% of 240,000 active. AID 2112;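 further: 0% = enzyme with vehicle and -100% = no enzyme basal signal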
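Human spleen homogenate (1 ug) with 4-methylumbelliferyl-alpha-D-glucopyranoside (1 mM final) in 50 mM citrate/phosphate pH 5.0, 0.01% Tween-20; 40 min at 37 C. Stopped at pH 10; 4-MU fluorescence Ex 365/Em 440 nm; AC50 by Hill fit.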
Numbers without * were called inactive; ? = inconclusive; · = not tested or not shown; [ ] = remark or other dose. An excerpt weighted towards active compounds, which were near 0.63% of everything screened. The call rests on the fitted dose curve; in most records, active means well fitted curve in the direction sought with a large enough effect; inconclusive means small, poorly fitted or top-dose-only effect, or another doubt; inactive means no such curve, though single readings can be large; an effect the other way counts as inactive or inconclusive. Unless noted, on the % scale 0 is the no-effect control and ±100 the full control effect; potency means the concentration at half of the fitted maximal effect.

SMILES	GALK inh	GAA inhib	PKM2 activator	GAA glycogen mod	aGlu spleen mod
Cc1ccc2c(c1)N(C(=O)N1CCC(C(=O)NCCc3ccc(Cl)cc3)CC1)CC(C)O2 (centres undefined)	·	·	·	9%[76.3 µM]	·
C/C(=N/NC(=O)CNC(=O)/C=C/c1ccco1)c1ccc(Cl)cc1	-2%	1%	25µM*	2%	-2%
Cc1cccc(CSc2cn(CC(=O)N3CCCCC3)c3ccccc23)c1	·	·	·	-11%[76.3 µM]	·
Oc1ccc(/C=N/Nc2cc(N3CCCC3)nc(N3CCCC3)n2)cc1	6%	-11%	0%	25µM*	-10%
O=C(C1CCC1)N1CCc2cc(S(=O)(=O)N3CCN(c4ccccc4)CC3)ccc21	·	·	·	18%[76.3 µM]	·
O=C(Nc1ccc(F)cc1)c1c(Cl)nc2ccccn12	-1%	1%	3%	4%	0%
CC(=O)C1=C(c2ccccc2)NC(=O)NC1c1ccc(O)c(O)c1 (centres undefined)	7%	11%	?	?	0%
C=CCNC(=S)NN=C1CCCCCCC1	6%	10%	-9%	35µM*	-7%
NC(=O)COc1ccccc1/C=C1/SC(=O)N(CC(=O)N2CCc3ccccc3C2)C1=O	-3%	4%	20µM*	1%	0%
COc1ccc2c(Cl)c(C(=O)NN)sc2c1	1%	-1%	1%	16µM*	-7%
Nc1cc(Cl)c(N)cc1Cl	1%	-7%	1%	28µM*	2%
O=C1c2oc3ccccc3c(=O)c2C(c2cccc(Br)c2)N1Cc1ccco1 (centres undefined)	1%	?	20µM*	8%	1%
CC(C)c1ccc(NC(=S)Nc2cccc3ccccc23)cc1	-3%	·	-3%	40µM*	·
COCCNC(=O)c1c(NC(=O)Cc2coc3cc(C)ccc23)sc2c1CCCC2	·	·	·	5%[76.3 µM]	·
Cc1ccc2[nH]c(=O)c(C(c3nnnn3C(C)(C)C)N3CCN(C(=O)c4ccco4)CC3)cc2c1 (centres undefined)	-1%	1%	25µM*	0%	0%
CCN1C(=O)c2cccc3c(S(=O)(=O)Nc4ccncc4)ccc1c23	4%	-6%	1%	1%	-2%
Cc1nn(-c2nc(-c3ccc(F)cc3)cc(C(F)(F)F)n2)c(C)c1Br	·	·	·	7%[76.3 µM]	·
O=C(CSc1nc2ccc(Cl)cc2[nH]1)c1ccc2c(c1)OCO2	-1%	?	7.9µM*	-9%	-7%
N#Cc1c(N)n(CCNC(=O)c2ccccc2)c2nc3ccccc3nc12	·	?	18µM*	-3%	-1%
Cn1nc(-c2ccc(Cl)cc2)nc2c(=O)n(C)c(=O)nc1-2	1.1µM*	4%	23%	-3%	3%
CCN(C(=O)c1nn(C)c2c1CSc1ccccc1-2)c1cccc(C)c1	·	·	·	-6%[76.3 µM]	·
NNc1nc(C(F)(F)F)nc2ccccc12	-1%	-2%	1%	?	-1%
Cc1c(NC2=C(Cl)C(=O)N(c3ccccc3Cl)C2=O)c(=O)n(-c2ccccc2)n1C	·	-4%	22%	0%	4%
COc1ccc(NCc2ccc([N+](=O)[O-])s2)c(OC)c1	-2%	-5%	0%	9.9µM*	3%
CCCCn1c(=O)[nH]c(=O)c2c1nc(-c1ccc3ccccc3c1)n2CC	0%	14%	0%	3%	10%
SMILES	GALK inh	GAA inhib	PKM2 activator	GAA glycogen mod	aGlu spleen mod
COc1cc(/C=N/Nc2ccc(C(=O)O)cc2)cc(OC)c1OC	4%	·	0%	?	2%
Cc1cccc(NC(=O)C2CCCN2S(=O)(=O)c2ccc3nc(-c4ccccc4)[nH]c3c2)c1 (centres undefined)	·	·	·	0%[76.3 µM]	·
Cc1ccc(O)c(-c2cc3ccccc3[nH]2)c1	2%	?	-2%	32µM*	6%
COc1ccc(S(=O)(=O)N2CCN(C(=S)NCCc3ccccc3)CC2)cc1	7%	·	0%	-16%[76.3 µM]	·
COc1ccccc1-c1nc2c(c(SCc3cc(C)ccc3C)n1)Cc1c(CO)cnc(C)c1O2	·	·	·	-10%[76.3 µM]	·
COc1ccc(S(=O)(=O)N2CCN(C(=O)COc3ccc4c(C)cc(=O)oc4c3)CC2)cc1	0%	?	14µM*	-21%	-15%
COc1ccc(COC(=O)C2=C(C)NC(=O)NC2c2cccc(OC)c2OC)cc1 (centres undefined)	·	·	-6%	40µM*	·
Nc1nc(N2CCN(Cc3ccccc3)CC2)n[nH]1	2%	7%	-14%	5.6µM*	-4%
O=C(CCc1nc2cccnc2n1Cc1ccccc1)NCc1cccc(Cl)c1	·	·	·	3%[76.3 µM]	·
CCc1ccc(CCC(=O)Nc2ncc(Cc3ccccc3Cl)s2)o1	-1%	5%	14µM*	13%	-3%
CN(C)c1ccc(N=Cc2ccco2)cc1	6%	3%	-7%	?	9%
O=C(Cn1ncc2ccc(Cl)cc21)NCc1ccc(F)cc1	·	·	·	-3%[76.3 µM]	·
COc1cc(C(Nc2ccccn2)c2ccc3ccc(C)nc3c2O)cc(OC)c1O (centres undefined)	-2%	3%	20%	18µM*	1%
CCOC(=O)c1cc2c(ccn2C)n1CC(=O)N1CCN(c2cccc(C(F)(F)F)c2)CC1	-1%	-11%	32µM*	-3%	-10%
CC(=O)c1ccc2c3c(ccc(O)c13)CC2	6%	4%	-4%	31µM*	1%
COc1ccc(C(=O)/C=C/Nc2c(C)n(C)n(-c3ccccc3)c2=O)cc1OC	3%	?	9%	3.1µM*	2%
O=C(O)c1ccc(N=C2SCC(=O)N2Cc2ccccc2)cc1	9%	12%	0%	14%	4%
CNc1nc(NCc2ccccc2)c2ccccc2n1	3%	·	14%	-10%[76.3 µM]	·
Cc1cccc(OCCSc2nc3ccc(NC(=O)c4cccs4)cc3s2)c1	·	·	·	4%[76.3 µM]	·
O=C(NNC(=O)c1cc(O)c(O)c(O)c1)NC1CCCCC1	-1%	-6%	1%	7.9µM*	-10%
COc1ccccc1CNC(=O)CN1C(=O)COc2ccc(S(=O)(=O)N3CCC(C)CC3)cc21	·	·	·	4%[76.3 µM]	·
Cc1ccc(O)c(N)c1	·	·	·	·	7%
COc1cccc(C2=NS(=O)(=O)N(C)C(C(=O)Nc3ccccc3SC)=C2)c1	·	·	·	-2%[76.3 µM]	·
COc1cc(/C=N/Nc2ccccn2)ccc1O	1%	·	-3%	25µM*	-4%
Cc1ccc(/C=N\Nc2nc3ccc(Cl)cc3[nH]2)o1	0%	9%	-5%	6.3µM*	3%
O=C1CC(c2ccco2)CC2=C1C(c1ccccc1)n1nc(C(F)(F)F)nc1N2 (centres undefined)	0%	?	4.5µM*	-9%	3%
CCOc1ccc(-c2nc3c(C#N)c[nH]n3c2NC2CCCC2)cc1	·	·	·	13%[76.3 µM]	·
